This note sets out measurements from PubChem BioAssay AID743279 (National Center for Advancing Translational Sciences (NCATS), 2014).

Structures are written as SMILES. Out of some 360,000 compounds screened, about 17,000 (4.7%) were called active. Roughly 5% stayed inconclusive and do not appear here. Cut-off read from the data, not from the text of the source: active = activity change below about -50%; inconclusive = mostly about -30% to -49%; inactive = weaker than that. The full list was thinned out, with actives kept by preference.
% is set by controls: 0 for no effect and ±100 for the full control effect.

A short description of the test: qHTS for Inhibitors of Inflammasome Signaling: IL-1-beta AlphaLISA Primary Screen. As to conditions: THP-1 LPS/ATP IL-1B secretion, 16 h; at 57.5 µM, hits give low values. The gist of the method:
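Secreted IL-1B measured by AlphaLISA bead assay after 16 h compound exposure of THP-1 cells; compounds (final up to 57.5 uM) added 1 h before LPS (250 ng/mL) and ATP (1.25 mM) stimulation; lower signal means less secretion.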
Take `CC1Cc2[nH][nH]c(=O)c2C(C2CCCC2)O1` (configuration not stated): the activity change was 16.7% (inactive).

`CCCNC(=O)C1(C)CCN1C(=O)C1(c2ccccc2)CC1` (configuration not stated): the activity change was 0% (inactive).

On to `CCOC(=O)c1nnn(-c2nc(OC)nc(N(C)C)n2)c1-c1ccccc1`, for which the activity change is 44.9% (inactive).

As to `Cc1cccc(NC(=O)NC(=S)NC(=O)c2ccccc2)c1`, the activity change was -7.59% (inactive).

Consider `Cc1cccc(-n2ncc(C#N)c2-n2cccc2)c1`, for which the activity change is 28.7% (inactive).

For the compound `Cn1c(-c2ccccc2)c[n+]2c1CCCCC2`, the activity change was -10.2% (inactive).

Consider `COc1ccc(-c2nn(-c3ccccc3)cc2/C=N/Nc2ccccn2)cc1OC`, for which the activity change was 10.4% (inactive).

As to `C=CCC1(C(=O)N(C)Cc2ccccc2)CCN(C(=O)OC(C)(C)C)CC1`, the activity change was -21.2% (inactive).

`COc1cccc(CN(C)CC2CCCN(CCc3ccc(Cl)cc3)C2)c1OC` (configuration not stated): the activity change was -90.5% (active).

Turning to `COC(=O)C[C@@H]1C=C[C@@H](NC(=O)c2ccc3c(c2)OCO3)[C@@H](CO)O1`, the activity change was 7.5% (inactive).

As for `COC1=NC2=NCCN2C(OC)=N1`, the activity change was 0.792% (inactive).

`O=C(CSc1ncn[nH]1)Nc1nc2c(F)c(F)c(F)cc2s1`: the activity change is -7.33% (inactive).

`O=C1OCCN1C(=O)[C@H]1[C@H](c2ccc(F)cc2)C(c2ccccc2)=NN1c1ccc(Br)cc1`: the activity change is -15.9% (inactive).

On to `Nc1nc2c(Br)ccc(Br)c2cc1C(=O)NCCc1ccccc1`, for which the activity change was 0% (inactive).

Consider `O=C1NC[C@H](Cc2ccc(O)cc2)N(C[C@H]2CCCN2C[C@H](Cc2ccccc2)N2C[C@H](Cc3ccccc3)N(CCc3ccccc3)C(=O)C2=O)C1=O`, for which the activity change is -12.9% (inactive).

As for `CCOC(=O)C1=CCC2C(=O)N(Cc3ccccc3)C(=O)C12` (configuration not stated), the activity change was 3.12% (inactive).

`O=C(NC(Nc1nc2ccc([N+](=O)[O-])cc2s1)(C(F)(F)F)C(F)(F)F)c1ccccc1`: the activity change is -105% (active).

Consider `CCc1cc2c(N3CCN(c4nnc(CC)s4)CC3)ncnc2s1`, for which the activity change was -71.6% (active).

As for `O=C(CSc1cccc[n+]1[O-])c1ccc(Cl)cc1`, the activity change was -5.03% (inactive).

In the case of `CCn1nc(C(=O)NNC(=O)C2CSC3(C)CCC(=O)N23)c2ccccc2c1=O` (configuration not stated), the activity change was 4.8% (inactive).

With `CCCc1cc(=O)oc2c(C)c(OC(C)C(=O)NCC(O)c3ccccc3)ccc12` (configuration not stated), the activity change was -14.8% (inactive).

As to `O=C(Nc1ccccc1F)c1ccccc1-c1ccc(C(F)(F)F)cc1`, the activity change is 9.12% (inactive).

For the compound `COCC1CCCCN1C(=O)c1cc(COc2ccc(C)c(C)c2)on1` (configuration not stated), the activity change was 22.6% (inactive).

With `O=C1COc2ccc(S(=O)(=O)Nc3ccc(OC(F)(F)F)cc3)cc2N1`, the activity change was 6.28% (inactive).

With `CC(C)N(C(=O)[C@H]1C[C@H](CC(=O)NCCC2=CCCCC2)C(=O)N2CCc3c([nH]c4cc(CCC(=O)N(C)C)ccc34)[C@]12C)C(C)C`, the activity change was -51.9% (active).

For the compound `COc1cc(C(=O)N(C)Cc2cccc(OC)c2OC)ccc1OCC(=O)Nc1cccc(C(F)(F)F)c1`, the activity change is -57.3% (active).

As to `COc1ccc(C(=O)NC(=S)N2CCCCC2c2cccnc2)cc1OC` (configuration not stated), the activity change is -16.3% (inactive).

`O=C(C1CCCO1)N1CCN(C(=O)C23CC4CC(CC(C4)C2)C3)CC1` (configuration not stated): the activity change is 9.67% (inactive).

Turning to `CCc1nnc(NC(=O)c2cc(S(=O)(=O)N3CCN(CC)CC3)ccc2Cl)s1`, the activity change is 18.8% (inactive).

On to `COc1ccc(OC)c(NC(=O)N[C@H](Cc2ccccc2)C(=O)NN)c1`, for which the activity change was -13.5% (inactive).

`Cc1[nH]c2ccccc2c1/C=N/NC(=O)CNC(=O)c1ccc2c(c1)OCO2`: the activity change was 0% (inactive).

For the compound `Cc1cc(Br)ccc1NC(=O)c1cnc(N2CCN(c3ccccn3)CC2)c2ccccc12`, the activity change was 1.57% (inactive).

Regarding `O=C1/C(=C\c2ccc(O)cc2)CCC1CNc1ccc(Cl)cc1` (configuration not stated), the activity change is -106% (active).

`COc1ccccc1NC(=O)CC(NCCN(C)C)C(=O)O` (configuration not stated): the activity change was 12.6% (inactive).

On to `CC1(C(=O)Nc2ccc3c(c2)OCCO3)CN(S(C)(=O)=O)CC(=O)N1Cc1cccc(F)c1` (configuration not stated), for which the activity change is -9.42% (inactive).

For the compound `O=C(CC(O)(C(F)(F)F)C(F)(F)F)Nc1ccc(Cl)c(Cl)c1`, the activity change is -71.8% (active).

With `C[C@@H]1CN([C@@H](C)CO)C(=O)c2cc(Br)cnc2O[C@@H]1CN(C)C(=O)C1CCCCC1`, the activity change was -1.93% (inactive).

As to `Cc1sc2ncnc(N3CCC(C(=O)Nc4ccc(F)cc4Cl)CC3)c2c1C`, the activity change was -10.9% (inactive).

As to `O=C(CC(CC(=O)c1ccccc1)c1ccco1)c1ccccc1`, the activity change is 13.9% (inactive).

In the case of `CCOc1ccc2[nH]c(=O)c(CN(Cc3nnnn3CCc3ccccc3)CC3CCCO3)cc2c1` (configuration not stated), the activity change is -29.1% (inactive).

With `O=C1CSC(=S)N1/N=C/c1ccc(O)c([N+](=O)[O-])c1`, the activity change was 23.5% (inactive).

In the case of `CN(C)CCNC(=O)/C(=C/c1cccc([N+](=O)[O-])c1)NC(=O)c1ccccc1`, the activity change is -4.01% (inactive).

As to `Cc1cccc(N2CCN(C(=O)COCc3cc(-c4ccc5c(c4)OCO5)on3)CC2)c1C`, the activity change was -0.251% (inactive).

`O=S(=O)(Nc1ccc2ccccc2c1)N1CCCCC1`: the activity change was -5.44% (inactive).

Take `CCCCCCCCCCOC(=O)Cn1c(COc2cccc(OC)c2)[n+](C)c2ccccc21`: the activity change was -79.3% (active).

In the case of `Fc1ccc(-c2ccc(NCCN3CCOCC3)nn2)cc1`, the activity change was -8.39% (inactive).

For the compound `CC1(C)C(=O)CCC2(C)C1=CCC1C2C(=O)CC2(C)C1CCC2(O)C(=O)CO` (configuration not stated), the activity change is 15.3% (inactive).

`Cc1nc2ccc(C(=O)N(C)CC3CCCN(CCc4ccc(Cl)cc4)C3)cc2[nH]1` (configuration not stated): the activity change was 8.01% (inactive).

In the case of `CN1OC[C@@H]2CN(S(=O)(=O)c3cccc4ccccc34)[C@H](c3ccc(N4CCCCC4)cc3)C[C@@H]21`, the activity change was -6.93% (inactive).

On to `O=C(COC(=O)c1ccc([N+](=O)[O-])cc1Cl)NC(=O)c1ccccc1`, for which the activity change was 0.699% (inactive).

`C[C@@H]1CN([C@@H](C)CO)C(=O)c2cc(NS(C)(=O)=O)ccc2O[C@@H](C)CCCCO[C@H]1CN(C)C(=O)Nc1ccc2c(c1)OCO2`: the activity change is -2.98% (inactive).

Take `COc1ccc(/C=C(\C#N)c2c[nH]c3ccccc23)cc1`: the activity change was -102% (active).

Take `Cc1ccc(CS(=O)(=O)c2ncc(Cl)c(C(=O)Nc3nnc(C)s3)n2)cc1`: the activity change is -57.1% (active).

`CCOc1cc2ccccc2cc1C(=O)Nc1ccccn1`: the activity change was 9.73% (inactive).

As to `CCN(CC)S(=O)(=O)c1ccc(N2CCOCC2)c(NC(=O)c2ccc(=O)n(C)n2)c1`, the activity change was 8.34% (inactive).

As to `CC(=O)Nc1ccc(S(=O)(=O)NCC(=O)OCc2cc(=O)oc3ccc4ccccc4c23)cc1`, the activity change was -58.2% (active).

Consider `CC(C)C[C@H]1CN([C@@H](Cc2ccccc2)CN2CCC[C@@H]2CN2C(=O)C(=O)NC[C@@H]2Cc2ccc(O)cc2)C(=O)C(=O)N1CCc1ccccc1`, for which the activity change was 0% (inactive).

In the case of `CC1(C)OC(=O)C2=C(CC(c3ccccc3)OC2CCc2ccccc2)O1` (configuration not stated), the activity change was -7.82% (inactive).

Turning to `CCc1nnc(NC(=O)CCC(=O)N2CCN(c3cc(C)ccc3C)CC2)s1`, the activity change was 36.3% (inactive).

`CC1CCCN(C(=O)Cn2c(=O)oc3cc(S(=O)(=O)N4CCCCC4C)ccc32)C1` (configuration not stated): the activity change was 11.7% (inactive).

For the compound `CN(C(=O)CSc1nncc2ccccc12)C1CCCCC1`, the activity change is 0% (inactive).

In the case of `O=S(=O)(NCCCc1ccccc1)c1ccc(Br)cc1`, the activity change was 8.22% (inactive).

For `CO/N=C/c1ccc(N2CCN(C(=O)c3cccc(Cl)c3)CC2)c([N+](=O)[O-])c1`, the activity change is -16.9% (inactive).

Regarding `Cn1ncc(Br)c1C(=O)NC1CCCC1`, the activity change was -17.3% (inactive).

As for `CCCCNC1(C#N)CCN(Cc2ccccc2)CC1`, the activity change was 9.53% (inactive).

Take `C/C(=N\Nc1ncc(Cl)cc1Cl)c1ccc(S(=O)(=O)NCc2ccco2)cc1`: the activity change is -9.03% (inactive).

As to `Cc1cc2c(C)nc(N/N=C/c3ccccc3)nc2o1`, the activity change is -78.8% (active).

In the case of `CCc1nc(N2CCN(C(C)=O)CC2)c2c3c(sc2n1)CCCC3`, the activity change was -1.89% (inactive).

On to `CN=C1SC(C(=O)O)CC(=O)N1C` (configuration not stated), for which the activity change was 0.415% (inactive).

As for `S=C(NCc1cccnc1)Nc1ccc(Cl)cc1Cl`, the activity change is 11% (inactive).

Take `Cc1c(CN2CCC(CO)(CCOc3ccccc3)CC2)[nH]c2ccc(Cl)cc12`: the activity change is -96.7% (active).

Take `CCOC(=O)C1(CCOc2ccccc2)CCN(Cc2ccc(C#CCCO)cc2)CC1`: the activity change was -57.7% (active).

On to `CN(CC(=O)Nc1cccc(F)c1)C(=O)C1=COCCO1`, for which the activity change was 2.81% (inactive).

For `CCN(/N=C/c1ccccc1)c1cc(=O)n(C)c(=O)[nH]1`, the activity change is 0% (inactive).

As for `CCOC(=O)C1=C(COC(=O)[C@H](C)NS(=O)(=O)c2ccccc2F)NC(=O)NC1C` (some centres not stated), the activity change was -51.3% (active).

On to `C=CCn1c2ccccc2c2nnc(SCc3[nH]c(=O)[nH]c3C(=O)CCCCC(=O)OCC)nc21`, for which the activity change is -80.5% (active).

For the compound `CC(C)C[C@H]1CNC(=S)N1C[C@H]1CCCN1C[C@H](Cc1ccc(O)cc1)N1C[C@H](Cc2ccc(O)cc2)N(CC2CCCCC2)C1=S`, the activity change was -11.2% (inactive).

On to `CCCn1c(=N)n(CC(=O)c2ccc(Cl)c(Cl)c2)c2ccccc21`, for which the activity change is -91.6% (active).

For the compound `COc1ccc(C(=O)NCC(c2ccco2)N2CCc3ccccc32)cc1OC` (configuration not stated), the activity change is -0.703% (inactive).

As to `COc1ccccc1-n1c(-c2cc(-c3ccco3)[nH]n2)n[nH]c1=S`, the activity change is 5.01% (inactive).

`COc1ccc2nc(N3CCN(C(=O)c4ccc([N+](=O)[O-])o4)CC3)sc2c1`: the activity change is -88% (active).

For the compound `CN1C(=O)c2ccc(C(=O)Nc3ccc(Br)cn3)cc2C1=O`, the activity change is -0.113% (inactive).

Regarding `COc1cccc(NC(=O)CN(C)C(=O)CSC(=S)N2CCCC2)c1`, the activity change is 6.49% (inactive).

For the compound `CCOC(=O)c1cccc(NC(=O)CN2C(=O)C3CC=CCC3C2=O)c1` (configuration not stated), the activity change is 14.4% (inactive).

With `Cc1ccc(S(=O)(=O)N[C@H](CO)C(C)C)cc1`, the activity change is -19.8% (inactive).

On to `COc1ccc(-c2nnc(SC(=O)N3c4ccccc4Sc4ccccc43)o2)cc1`, for which the activity change was -101% (active).

Regarding `CCCCN1C[C@H](c2ccc(Br)cc2)[C@@H](CC(=O)Nc2ccc(Br)cc2)C1=O`, the activity change was -5.58% (inactive).
